This note sets out measurements from PubChem BioAssay (NCATS).

For one test, the system named is HB3. Description: qHTS profiling for inhibitors of Plasmodium falciparum proliferation (AID 504749). Also: potency is read from the fitted curve at half-maximal effect. As to conditions: P. falciparum in erythrocytes, SYBR Green DNA, 72 h; series mostly up to 28.7 µM. The method in brief:
(§1)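 P. falciparum-infected erythrocytes (0.3% parasitemia, 2.5% hematocrit) incubated with compound 72 h at 37 C, 5% CO2. Parasite DNA detected by SYBR Green after lysis, overnight at room temperature; normalised to 0.29 uM artemisinin and DMSO.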
Background: In qHTS, concentration-response curves come from the screen itself.

A further test has as its system ICS. Described as above. Particulars: P. falciparum in erythrocytes, SYBR Green DNA, 72 h; series mostly up to 28.7 µM. Summed up: as §1
The next test relates to N140. Described as above. Particulars: P. falciparum in erythrocytes, SYBR Green DNA, 72 h; series mostly up to 28.7 µM. The method in brief: as §1
In another test the test system is P93_24. The description is as above. As to conditions: P. falciparum in erythrocytes, SYBR Green DNA, 72 h; series mostly up to 28.7 µM. The method in brief:
as §1

Another test relates to P94_40. The description is as above. Particulars: P. falciparum in erythrocytes, SYBR Green DNA, 72 h; series mostly up to 28.7 µM. Summed up:
as §1

The next test relates to PAD. Described as above. As to conditions: P. falciparum in erythrocytes, SYBR Green DNA, 72 h; series mostly up to 28.7 µM. The method in brief:
as §1

The test system of a further test is PC26. Described as above. As to conditions: P. falciparum in erythrocytes, SYBR Green DNA, 72 h; series mostly up to 28.7 µM. The method in brief: as §1
The test system of a further test is PC49. The test is described as above. Particulars: P. falciparum in erythrocytes, SYBR Green DNA, 72 h; series mostly up to 28.7 µM. Summed up: as §1
For the next test, the system named is SC27B. Described as above. As to conditions: P. falciparum in erythrocytes, SYBR Green DNA, 72 h; series mostly up to 28.7 µM. Summed up:
as §1

The next test has as its system TAB109. The test is described as above. Particulars: P. falciparum in erythrocytes, SYBR Green DNA, 72 h; series mostly up to 28.7 µM. The method in brief:
as §1

For the next test, the system named is TAB113. The description is as above. As to conditions: P. falciparum in erythrocytes, SYBR Green DNA, 72 h; series mostly up to 28.7 µM. The method in brief:
as §1

Another test relates to TAB165. The test is described as above. Particulars: P. falciparum in erythrocytes, SYBR Green DNA, 72 h; series mostly up to 28.7 µM. Summed up: as §1
The test system of a further test is CRL-7250. Description: Cytotoxic Profiling of Annotated Libraries Using Quantitative High-Throughput Screening (AID 1296008). Also: potency is read from the fitted curve at half-maximal effect. As to max response: % is scaled to controls: 0 for no effect and ±100 for the full control effect. Particulars: Five cell lines viability, CellTiter-Glo ATP luminescence, 48-72 h; max response: stronger effect = lower value. Summed up: (§2)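 Cells exposed to compounds for 48 or 72 hr at 37 degrees Celsius. Viability read as ATP-coupled luminescence with CellTiter-Glo after 10 min at room temperature.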
A general note: Cellular ATP, detected with luciferase, serves as a proxy for viable cell number.

For a further test, the system named is HEK293. Described as above. As to conditions: Five cell lines viability, CellTiter-Glo ATP luminescence, 48-72 h; max response: stronger effect = lower value. The method in brief: as §2
Test [1] relates to HaCat. Described as above. Particulars: Five cell lines viability, CellTiter-Glo ATP luminescence, 48-72 h; max response: stronger effect = lower value. Summed up:
as §2

The next test has as its system KB-3-1. Described as above. Particulars: Five cell lines viability, CellTiter-Glo ATP luminescence, 48-72 h; max response: stronger effect = lower value. Summed up:
as §2

Another test deals with NIH3T3. The test is described as above. Particulars: Five cell lines viability, CellTiter-Glo ATP luminescence, 48-72 h; max response: stronger effect = lower value. Summed up:
as §2

In test [2] the test system is HACAT. The test can be described thus: qHTS assay to identify novel small-molecules to repurpose for Merkel cell carcinoma treatment (AID 1296009). Particulars: MCC and control cell lines, CellTiter-Glo viability, 72 h; at 44.8 µM (top of the series) unless noted. Summed up: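 Cells were treated for 72 hr at 37 degree celsius with compounds in 8- or 11-point dose response. Viability was read by CellTiter-Glo luminescence, normalized to no-cell (cytotoxicity) and DMSO controls.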

Records with an inconclusive call do not appear. Active and inactive are the calls of the source. Calls follow the shape of the dose curve; as a rule, active = well fitted inhibition curve with a large enough effect; inconclusive = small, poorly fitted or top-dose-only effect; inactive = flat fitted curve, though single readings scatter.
Also: nearly all actives have a fitted effect of over 60% in size.

In the case of `CCCCCCCCCCCCCC[N+](C)(C)C`, the Potency in the test with HB3 is 6.31 µM (active); in the test with ICS it was 2.51 µM (active); in the test with N140 it was 6.31 µM (active); in the test on P93_24, 5.01 µM (active); in the test on P94_40 it was 6.31 µM (active); in the test on PAD it was 10 µM (active). Moreover, the Potency is 6.01 µM (active) with PC26; 6.31 µM (active) in the test with SC27B; 4.47 µM (active) in the test on TAB109; 5.01 µM (active) in the test with TAB113; 5.62 µM (active) in the test on TAB165; 7.5 µM (active) in the test on CRL-7250. The Potency in the test with HEK293 is 2.66 µM (active); in the test with HaCat [1], 5.96 µM (active); in the test with KB-3-1, 16.4 µM (active); with NIH3T3 it was 23.7 µM (active). In the test with PC49, the Potency result was “inactive”.

As for `CN1CCC(=C2c3ccccc3CCc3cccnc32)CC1`, the max response in the test on CRL-7250 was 3.77% (inactive); with HEK293, 2.67% (inactive); in the test on KB-3-1 it was -10.8% (inactive). For the same compound, the outcome in the test with HaCat [1], with NIH3T3 and in the test with HACAT [2] was inactive.

Take `O=C(CCCCC(=O)Nc1c(I)cc(I)c(C(=O)O)c1I)Nc1c(I)cc(I)c(C(=O)O)c1I`: the max response was 2.98% (inactive) in the test on CRL-7250, 4.99% (inactive) with HaCat [1] and 4.23% (inactive) with NIH3T3. Further, in the test on HEK293, the compound was classed as inactive.

Regarding `COc1cc(S(N)(=O)=O)cc(C(=O)O)c1OC`, the max response in the test on CRL-7250 was 3.62% (inactive); in the test on HEK293 it was -2.74% (inactive); in the test on HaCat [1], 2% (inactive). The outcome with NIH3T3 was inactive.

For the compound `CN1C(=O)CC(C)(c2ccccc2)C1=O` (stereo not given), the max response with CRL-7250 is -0.376% (inactive); in the test on HEK293, 1.84% (inactive); in the test with KB-3-1, -1.96% (inactive). In addition, the call in the test with HaCat [1], in the test with NIH3T3 and in the test with HACAT [2] was inactive.

Turning to `COC(=O)C1=CO[C@@H](O)[C@@H]2C(CO)=CC[C@H]12`, the max response in the test with CRL-7250 was 0.169% (inactive); in the test on HEK293, -25.4% (inactive); in the test with HaCat [1], -1.37% (inactive); in the test on NIH3T3, -14.6% (inactive).

`C[C@@]12CCC[C@H]1[C@@H]1CC[C@H]3C[C@@H](O)CC[C@]3(C)[C@H]1CC2`: the values for the max response in the test on CRL-7250, in the test on HaCat [1] and in the test with NIH3T3 were 2.58% (inactive), 2.53% (inactive) and 0.76% (inactive), respectively. The result with HEK293 was inactive.
